Only some compounds are listed: those with a hit (about 17% of all), similar ones and a draw of the others.
HT1080 IDH1KD tx: toxicity to HT-1080 IDH1 knockdown cells (counter line); Potency, µM (top dose mostly 46.1 µM), without a hit: top-dose activity, negative = toxicity, actives largely listed as cytotoxic; AID 686971; HT-1080 IDH1 knockdown viability, ATP luminescence, 48 h; 360,000 tested, 2% active;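 note: 0% = DMSO wells and -100% = cell-free medium wells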
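After a 2 h attachment period, IDH1KD HT-1080 cells took pin-transferred compound for 48 h at 37 °C; ATP-based luminescence after 10 min room-temperature reagent incubation reported viability.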
TGFb SMAD3 inh: blocks TGF-b signaling; HepG2 CAGA-GFP TGF-b/SMAD3 reporter, GFP fluorescence, 18 h; TGF-beta stimulated, 500 pg/mL final; Potency, µM (doses to about 46.1 µM), without a hit: at the top dose activity, negative = inhibition, most hits filed as inhibitors; 410,000 tested, 1.2% active; AID 588855; note: % is set by controls: 0 for no effect and ±100 for the full control effect; nearly all actives have a fitted effect of over 65% in size
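Smad-responsive CAGA-GFP expression was quantified in HEPG2 cells exposed to compounds and 500 pg/mL final TGF-beta for 18 h at 37 degrees C; unstimulated wells defined full inhibition.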
HepG2 viability: kills HepG2 cells in TGF-b inhibitor counter-screen; Potency, µM (highest dose often 46.1 µM), for the others: at the top dose activity change, negative = cytotoxicity, hits mostly cytotoxic; HepG2 CAGA-GFP viability, ATP luminescence, 18 h; 410,000 tested, 0.76% active
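CellTiter-Glo luminescence gave cytotoxicity after 18 hours at 37 degrees C. The cells were HepG2 CAGA-GFP in 1% FBS DMEM, stimulated with 500 pg/mL TGF-beta after compound addition. %Activity was normalised to no-cell wells (complete cell-killing) and DMSO (no toxicity), and curves were fitted and classified.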
DT40 TDP1 no CPT: qHTS for Inhibitors of human tyrosyl-DNA phosphodiesterase 1 (TDP1): qHTS in cells in absence of CPT; DT40 Tdp1-/- hTDP1 cells, no CPT, ATP luminescence, 48 h; Potency, µM (titrated, usually from 46.2 µM), inactives show top-dose activity change, negative = growth inhibition, usual class: inhibitors; 420,000 tested, 15% active; note: % is set by controls: 0 for no effect and ±100 for the full control effect; nearly all actives have a fitted effect of over 55% in size
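Readout: luminescence from CellTiter-Glo after 30 min in the dark at RT. Cells: DT40 Tdp1-/- with stable hTDP1, 400/well. Exposure: compounds alone, ≥48 hr, 37 °C.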
DT40 TDP1 CPT: growth inhibition of DT40 Tdp1-/-;hTDP1 cells with camptothecin (screen for TDP1 inhibitors); chicken DT40 Tdp1-/-;hTDP1 cells + 20 nM CPT, ATP luminescence, 48 h; Potency, µM (highest dose often 46.2 µM), for the others: at the top dose activity change, negative = growth inhibition, hits mostly inhibitors; 420,000 tested, 12% active; note: % is set by controls: 0 for no effect and ±100 for the full control effect; nearly all actives have a fitted effect of over 55% in size
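Cell growth measured by CellTiter-Glo luminescence after a minimum 48 h, 37 C compound exposure with 20 nM CPT in Tdp1-knockout DT40 cells stably expressing hTDP1, seeded 400/well; qHTS titration format.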
HT1080-NT tox: kills 2HG-producing HT-1080-NT fibrosarcoma cells. AID 686970. Potency, µM (series often up to 46.1 µM), for the others: at the highest dose activity, negative = less viability, actives largely listed as cytotoxic. 360,000 tested, 1.6% active. HT-1080-NT fibrosarcoma viability, CellTiter-Glo ATP luminescence, 48 h;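 note: NT is the 2HG producing partner of a matched IDH1 knockdown line; 0% = DMSO-treated cells and -100% = media-only wells without cells; nearly all actives have a fitted effect of over 55% in size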
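Luminescent CellTiter-Glo readout after 48 hours of compound exposure at 37 degrees C defined viability of HT-1080-NT cells. Activity was normalized to DMSO wells and cell-free media wells; concentration-response curves were fitted and assigned curve classes.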
An asterisk follows results filed as active; ? = inconclusive; . = no result given; [ ] = remark or other dose. Calls come from the whole dose curve; as a rule, active = well fitted curve in the direction sought with a large enough effect; inconclusive = small, poorly fitted or top-dose-only effect, or another doubt; inactive = no such curve, though single readings can be large; an effect the other way counts as inactive or inconclusive. Potency is the fitted concentration of half-maximal effect.

SMILES	HT1080 IDH1KD tx	TGFb SMAD3 inh	HepG2 viability	DT40 TDP1 no CPT	DT40 TDP1 CPT	HT1080-NT tox
COc1ccc(CN2CCCC(C(=O)Nc3cccc(-n4cnnn4)c3)C2)c(C)c1C (stereo not drawn)	-15%	-2%	-15%	?	?	-24%
COc1ccccc1N1CCN(C(=O)c2ccc3c(c2)CCN3S(=O)(=O)c2ccccc2)CC1	-28%	?	-21%	2.9µM*	8.2µM*	-12%
Cc1ccc(C(=O)NCc2ccco2)o1	4%	-6%	-3%	1%	1%	15%
COc1ccc(C[C@H]2CN3C(=NC[C@@H]3Cc3ccc(O)cc3)N2C[C@H](C)NC(=O)c2ccc(C)c(Br)c2)cc1	-14%	22µM*	18µM*	21µM*	4.6µM*	-15%
Cc1c(C(=O)N2CCOc3ccc(Cl)cc3C2)sc2ncnc(NCCc3ccccn3)c12	.	.	.	?	-11%[9.04 µM]	.
Cc1ncc(CO)c2c1Oc1nc(-c3ccccc3F)nc(SCC(=O)N3CCCCC3)c1C2	.	11%	5%	?	?	.
Cc1ccc(-n2cc(CN3CCNC(=O)CC3)c(-c3ccc(F)cc3)n2)cc1	-26%	-11%	4%	?	?	-1%
CSc1ncc(C(=O)Nc2ccccc2C(F)(F)F)c(-c2ccccc2)n1	.	-3%	-19%	-19%	-26%	.
C=CCOC(=O)COc1ccc2c3c(c(=O)oc2c1)CCCC3	6%	-10%	3%	2%	-7%	1%
Cc1nnc(NC(=O)c2ccc(S(=O)(=O)N(C)c3ccccc3)cc2)s1	-24%	?	-9%	-24%	-22%	-6%
C=C(C)COc1ccc(-c2[nH]ncc2Oc2cccc(OC)c2)c(O)c1	?	?	18µM*	13µM*	?	23µM*
NC(Cc1ccccc1)c1csc(Nc2nccc(C(F)(F)F)n2)n1 (stereo not drawn)	?	16µM*	16µM*	21µM*	16µM*	?
CC(=O)Nc1cc(-c2cccc(CO)c2)cn2c(-c3ccc(C(C)=O)cc3)cnc12	5%	-6%	-25%	21µM*	?	-26%
COc1ccc(NC(=O)Nc2ccc(F)cc2F)cc1	18%	-1%	0%	5.8µM*	9.2µM*	16%
CCOC(=O)c1cc2c(OC)ccc(OC)c2n1CC(=O)c1ccccc1	1%	4%	-17%	?	?	-1%
CCCCCCC(=O)N(O)C1CC(=O)N(c2ccc(C)cc2)C1=O (stereo not drawn)	-8%	13%	-67%	5.8µM*	2.9µM*	-14%
COc1cc(-c2cc(NC=O)c3ncc(-c4cccc(C(=O)N(C)C)c4)n3c2)cc(OC)c1OC	-10%	22%	-40%	15µM*	?	-23%
Cc1cc(C)cc(NC(=S)NCc2ccc3[nH]c4c(c3c2)CCCC4)c1	-23%	?	-51%	16µM*	?	-20%
CC1CCc2sc(C(=O)NCc3ccccn3)cc2C1 (stereo not drawn)	0%	3%	-2%	16µM*	18µM*	-5%
Cc1cccc(Cc2c(C)nc3c(-c4ccccc4)c(C)[nH]n3c2=O)c1	.	2.5µM*	-31%	3.7µM*	5.8µM*	.
COc1ccc(/C=C/C(=O)OCC(=O)NC2CCCCC2C)c(OC)c1 (stereo not drawn)	-1%	-18%	-17%	-10%	-2%	12%
CCN1C(=O)[C@H]2[C@@H](c3ccc(C)cc3)N[C@]3(CCCN(Cc4cccn4C)C3=O)[C@H]2C1=O	-10%	?	-36%	?	-15%	-7%
COC(=O)c1ccccc1NC(=O)CN(C)S(=O)(=O)c1ccc(OC)c(C)c1	-20%	12%	-13%	?	23µM*	-8%
